Measurements reported in PubChem BioAssay (Tox21).
Results filed as inconclusive are left out. Calls of active or inactive are those of the source. The call rests on the fitted dose curve; in most records, active means well fitted cell-killing curve with a large enough effect in the repeat runs; inconclusive means weak or mixed curves; inactive means flat fitted curve, though single readings scatter.

Experiment: qHTS assay to identify small molecule antagonists of the estrogen receptor beta (ER-beta) signaling pathway - cell viability counter screen (AID 1259382); further: nearly all actives have a fitted effect of over 55% in size
Settings: ER-beta-UAS-bla HEK293T viability, CellTiter-Glo luminescence, 16 h; series mostly up to 92.4 µM
From the text: U.S. Tox21 Program National Center for Advancing Translational Sciences [NCATS] NIH Chemical Genomics Center [NCGC] U.S. Environmental Protection Agency [EPA] National Institutes of Environmental Health Sciences [NIEHS] National Toxicology Program [NTP] U.S. Food and Drug Administration [FDA] Tox21 Assay Overview: Estrogen receptor (ER), a nuclear hormone receptor, plays an important role in development, metabolic homeostasis and reproduction. Two subtypes of ER, ER-alpha and ER-beta, have similar expression patterns with some uniqueness in both types. Endocrine disrupting chemicals (EDCs) and their interactions with steroid hormone receptors like ER causes disruption of normal endocrine function. To identify the compounds that inhibit ER signaling, an ER-beta-UAS-bla GripTite cell line (Life Technologies, Madison, WI, USA) containing a beta-lactamase reporter gene under the control of an UAS response element was used to screen Tox21 10K compound library. The cytotoxicity of the Tox21 compound library against the ER-beta-bla cell line was tested in parallel by measuring the cell viability using CellTiter-Glo assay in the same wells.
Tox21 Assay Protocol Summary: ER-beta-UAS-bla HEK293T cells were dispensed at 2,000 cells/4 uL of assay medium containing 2% charcoal stripped FBS per well into black wall/clear-bottom 1536-well plates using a Multidrop Combi (ThermoFisher Scientific, Waltham, MA) dispenser. After the assay plates were incubated at a 37C and 5% CO2 for 6 hr, 23 nL of compounds dissolved in DMSO, positive controls or DMSO only was transferred to the assay plate by a Pintool station (Kalypsys, San Diego, CA), followed by addition of 1 uL (1nM as final concentration) of 17-beta-estradiol (E2) in assay medium using a Flying Reagent Dispenser (FRD, Aurora Discovery, San Diego, CA). The plates were incubated at 37C and 5% CO2 for 16 hr. Then 1 uL of LiveBLAzer B/G FRET substrate was added using a Flying Reagent Dispenser, the plates were incubated at room temperature for 2 hours, and fluorescence intensity was measured by an Envision plate reader (PerkinElmer, Shelton, CT). For cell viability readout that measures cytotoxicity, 4 uL/well of CellTiter-Glo reagent was added into the assay plates using a FRD. After 30 min incubation at room temperature, the luminescence intensity in the plates was measured using a ViewLux (PerkinElmer) plate reader.
On the % scale 0 is the no-effect control and ±100 the full control effect.

Row | Structure (SMILES) | outcome | activity change, negative = cytotoxicity
1 | C=CCn1cc[n+](C)c1 | inactive | –
2 | CC(C)(C)C(=O)CC(=O)C(C)(C)C | inactive | –
3 | CCCC(=O)OC | inactive | –
4 | C=CC(C)(CCC=C(C)C)OC(=O)C(C)C (stereo not given) | inactive | –
5 | CCCCc1ccc(Cl)cc1 | inactive | –
6 | Cc1cc(N)no1 | inactive | –
7 | CCCC[O][Al]([O]CCCC)[O]CCCC | inactive | –
8 | CC(=O)OCC(=O)[C@@]1(O)CC[C@H]2[C@@H]3CCC4=CC(=O)C=C[C@]4(C)[C@H]3[C@@H](O)C[C@@]21C | inactive | –
9 | Cc1cc2c(cc1CC(=O)c1sccc1S(=O)(=O)Nc1onc(C)c1Cl)OCO2 | inactive | –
10 | C[C@@H]1NC(=O)[C@@H](N)CNC(=O)[C@H](C2CCNC(N)=N2)NC(=O)/C(=C/NC(N)=O)NC(=O)[C@H](CNC(=O)C[C@@H](N)CCCN)NC1=O (stereo not given in full) | – | 4.08% [at 0.349 µM] (inactive)
11 | CCCCN1C(=O)c2ccccc2C1=O | inactive | –
12 | O=C(CCBr)N1CCN(C(=O)CCBr)CC1 | inactive | –
13 | NC[C@H]1O[C@H](O[C@H]2[C@H](O)[C@@H](O[C@H]3O[C@H](CO)[C@@H](O)[C@H](N)[C@H]3O)[C@H](N)C[C@@H]2N)[C@H](N)[C@@H](O)[C@@H]1O | – | 7.91% [at 19 µM] (inactive)
14 | O=Cc1ccc(C(=O)O)cc1 | inactive | –
15 | Cc1nc2ccc(Cl)cc2[nH]1 | inactive | –
16 | CC/C=C/CCCCCCCCCCOC(C)=O | inactive | –
17 | CCOC(=O)[C@H](CCc1ccccc1)N[C@H]1CS[C@H](c2cccs2)CN(CC(=O)O)C1=O | inactive | –
18 | CCCCCCC(=O)c1ccccc1 | inactive | –
19 | COc1ccccc1N1CCN(CC(O)COc2cc(OC)c(OC)c(OC)c2)CC1 (stereo not given) | inactive | –
20 | CCCCCCCCCCCCCC(=O)OCC | inactive | –

Row | Structure (SMILES) | outcome | activity change, negative = cytotoxicity
21 | CCO/C=C1\N=C(c2ccccc2)OC1=O | inactive | –
22 | O=S(=O)(O)c1ccc(Cl)cc1 | inactive | –
23 | CCN(CC)CC | inactive | –
24 | Cc1ccc(N)nc1 | inactive | –
25 | C[C@]12C=CC(=O)C=C1[C@@H](F)C[C@@H]1[C@@H]2[C@@H](O)C[C@@]2(C)[C@H]1CC[C@]2(O)C(=O)CO | inactive | –
26 | CCNC(=O)C(C)OC(=O)Nc1ccccc1 (stereo not given) | inactive | –
27 | C=CCOC(=O)CCCCCCCC | inactive | –
28 | C[C@@H](CN1CC(=O)NC(=O)C1)N1CC(=O)NC(=O)C1 | inactive | –
29 | COC(C)(C)CC(C)=O | inactive | –
30 | CC(C)(C)C(=O)CCc1ccc(Cl)cc1 | inactive | –
31 | CCCCCC(=O)CC | inactive | –
32 | CCCCCCCCCCCCCCCC(=O)OC | – | 0.248% [at 19 µM] (inactive)
33 | CN1C(CCl)Nc2cc(Cl)c(S(N)(=O)=O)cc2S1(=O)=O (stereo not given) | inactive | –
34 | CC(=O)O[C@@H]1CC2C3CCc4cc(OC(=O)c5ccccc5)ccc4C3CCC2(C)[C@H]1OC(C)=O (stereo not given in full) | inactive | –
35 | CCCCCCCCOCCC#N | inactive | –
36 | CN1CCN(C(=O)C2CCCCC2)CC1 | inactive | –
37 | CC1(C)C(=O)C(C)(C)C1=O | inactive | –
38 | C=CC(=O)OCCOCCOCC | inactive | –
39 | CC(=O)OC1CCC(C(C)(C)C)CC1 (stereo not given) | inactive | –
40 | COC(=O)/C=C(\C)CCC=C(C)C | inactive | –
